DT40 TDP1 CPT = growth inhibition of DT40 Tdp1-/-;hTDP1 cells with camptothecin (screen for TDP1 inhibitors) | AID 686979 | chicken DT40 Tdp1-/-;hTDP1 cells + 20 nM CPT, ATP luminescence, 48 h | actives 12% (n = 420,000) | Potency, µM (series often up to 46.2 µM), for inactives: at the highest dose activity change, negative = growth inhibition, usual class: inhibitors; also: % is scaled to controls: 0 for no effect and ±100 for the full control effect; nearly all actives have a fitted effect of over 55% in size
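Chicken DT40 Tdp1-/- cells stably complemented with human TDP1 were seeded at 400 cells/well in medium containing 20 nM camptothecin, exposed to pin-transferred compounds, and grown at 37 °C for at least 48 hr. Viability was read as ATP luminescence.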
HepG2 tox = kills HepG2 cells in TGF-b inhibitor counter-screen; HepG2 CAGA-GFP viability, ATP luminescence, 18 h; Potency, µM (doses to about 46.1 µM), for inactives: at the top dose activity change, negative = cytotoxicity, usual class: cytotoxic; actives 0.76% (n = 410,000)
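CellTiter-Glo luminescence gave cytotoxicity after 18 hours at 37 degrees C. The cells were HepG2 CAGA-GFP in 1% FBS DMEM, stimulated with 500 pg/mL TGF-beta after compound addition. %Activity was normalised to no-cell wells (complete cell-killing) and DMSO (no toxicity), and curves were fitted and classified.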
ATXN viability = reduces viability in counter-screen for ATXN expression inhibitors; actives 0.49% (n = 400,000); AID 651635; Potency, µM (series often up to 56.7 µM), usual class: cytotoxic; S2 cells (HEK-293 line with an ATXN2-luciferase reporter) viability, CellTiter-Fluor protease fluorescence, 24 h; also: nearly all actives have a fitted effect of over 40% in size
ATXN2 expr inh = inhibitors of ATXN2 expression | Potency, µM (doses to about 57 µM), inactives show at the highest dose activity change, negative = inhibition, hits mostly inhibitors | HEK-293 ATXN2-luciferase reporter, luminescence, 24 h | actives 0.72% (n = 360,000) | AID 1745845; also: % is scaled to controls: 0 for no effect and ±100 for the full control effect; nearly all actives have a fitted effect of over 55% in size
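qHTS (up to 57 uM final) was run with 24 h compound exposure of reporter cells at 37 °C. Each well was multiplexed: SteadyGlo luminescence measured ATXN2-luciferase expression after a fluorogenic Gly-Phe-AFC viability readout (25 uM final).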
DT40 TDP1 no CPT = qHTS for Inhibitors of human tyrosyl-DNA phosphodiesterase 1 (TDP1): qHTS in cells in absence of CPT | DT40 Tdp1-/- hTDP1 cells, no CPT, ATP luminescence, 48 h | Potency, µM (highest dose often 46.2 µM), inactives show at the highest dose activity change, negative = growth inhibition, actives largely listed as inhibitors | actives 15% (n = 420,000); also: % is scaled to controls: 0 for no effect and ±100 for the full control effect; nearly all actives have a fitted effect of over 55% in size
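Growth kinetics read by CellTiter-Glo luminescence after ≥48 hr at 37 °C. Cells: DT40 Tdp1-/- stably carrying human TDP1, 400 per well, compound exposure in the absence of CPT (DMSO vehicle).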
TGFb inhibitor = inhibitors of TGF-b signaling; actives 1.2% (n = 410,000); Potency, µM (top dose mostly 46.1 µM), for the others: at the highest dose activity, negative = inhibition, actives largely listed as inhibitors; HepG2 CAGA-GFP TGF-b/SMAD3 reporter, GFP fluorescence, 18 h; TGF-beta stimulated, 500 pg/mL final; also: % is scaled to controls: 0 for no effect and ±100 for the full control effect; nearly all actives have a fitted effect of over 65% in size
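Cell-based qHTS in HEPG2 carrying a CAGA-GFP Smad reporter; compounds added before 500 pg/mL final TGF-beta, 18 h incubation at 37 degrees C, GFP fluorescence quantified per cell by imaging cytometry.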
Numbers without * were called inactive; i = inactive; ? = inconclusive; · = no result given; [ ] = dose if it differs, or a comment. A selection: hits, their analogues and other compounds. The true share with any hit is near 17%. Calls follow the shape of the dose curve; as a rule, active = well fitted curve in the direction sought with a large enough effect; inconclusive = small, poorly fitted or top-dose-only effect, or another doubt; inactive = no such curve, though single readings can be large; an effect the other way counts as inactive or inconclusive. Potency is read from the fitted curve at half-maximal effect.

SMILES | DT40 TDP1 CPT | HepG2 tox | ATXN viability | ATXN2 expr inh | DT40 TDP1 no CPT | TGFb inhibitor
O=C1CN(C(=O)COC(=O)CCCOc2ccccc2)c2ccccc2N1 | 30% | 8% | i | -22% | 3% | 1%
COc1ccc(C2/C(=C(/O)c3ccc(F)cc3)C(=O)C(=O)N2c2ccccn2)cc1OC (centres undefined) | ? | 0% | i | -16% | 23µM* | -1%
CCC(C(=O)NCCc1ccccc1OC)n1nc(C)c2c(C)n(-c3ccccc3)nc2c1=O (centres undefined) | ? | -17% | · | · | ? | -15%
Nc1[nH]n2c(=O)cc(-c3ccccc3)nc2c1N=Nc1ccc(S(N)(=O)=O)cc1 | 1% | 2% | i | -18%[11.3 µM] | 0% | 58%
COc1ccc(N2CCN(CCNC(=O)c3ccc4c(c3)[nH]c(=S)n3c5ccccc5nc43)CC2)cc1 | 4.6µM* | -39% | i | -19% | 2.1µM* | 16%
C#CC(=O)CC1(CN(Cc2ccccc2)C(=O)OC(C)(C)C)CCCCC1 | 12µM* | -51% | ? | ? | 10µM* | ?
Cc1nn(-c2ccccc2)c(Cl)c1C(=O)N1CCN(c2ncnc3c2cnn3-c2ccccc2)CC1 | 3.3µM* | -11% | · | 18µM* | 4.1µM* | ?
COc1cc(/C=N/NC(=O)C(=O)/C=C2\NC(C)(C)Cc3ccccc32)ccc1O | ? | -14% | ? | -11% | ? | -3%
CN(Cc1c(F)cccc1Cl)C(=O)CNC(=O)c1sc2ccccc2c1Cl | -21% | 29% | i | -13% | -24% | 2%
Cc1nn(-c2ccccc2)c(N2CCCC2)c1/C=N/NC(=O)c1cc(-c2ccccc2)nc2ccccc12 | ? | 3% | i | -11% | ? | -19%
Cc1ccsc1C(=O)NNC(=O)c1ccncc1 | 0% | 48% | i | -2% | 1% | -2%
COc1ccc(NCc2nnc(SCc3ccc(Cl)cc3)n2-c2ccccc2)cc1 | ? | -25% | ? | ? | 18µM* | ?
CN(c1cccc(NC(=O)c2ccc(C(C)(C)C)cc2)c1)S(C)(=O)=O | 23µM* | -24% | i | ? | 21µM* | -1%
Cc1ccc(C(=O)NCC(=O)OCC(=O)Nc2ccccc2[N+](=O)[O-])cc1 | -25% | 0% | i | 6% | 9% | 23%
Cc1cccc(C(=O)Nc2cccc(C(=O)N/N=C/c3ccccn3)c2)c1 | -16% | 1% | i | · | ? | -18%
CC(NC(=O)C1CCN(c2nnc(-n3cccc3)s2)CC1)C12CC3CC(CC(C3)C1)C2 (centres undefined) | 16µM* | -39% | i | 4% | 15µM* | -8%
COc1cc(CNCCc2ccccc2F)ccc1OCc1ccc(Cl)nc1 | 15µM* | -52% | i | 4% | 23µM* | 18%
CCOc1cc2c(cc1OCC)C(CC(=O)OC)N(C(=O)Nc1cc(C)cc(C)c1)CC2 (centres undefined) | -18% | 0% | · | · | -27% | 3%
COc1cc(C2C(C#N)=C(N)Oc3cc(C)oc(=O)c32)cc2c1OCO2 (centres undefined) | -17% | -29% | i | 7% | -17% | 8%
CCOC(=O)c1c(NC(=O)CSc2nnc(C)s2)sc2c1CCC(C)C2 (centres undefined) | ? | -9% | i | -11% | 21µM* | ?
CCN(CC)CCC(c1ccc2c(c1)OCO2)c1c(OC)cc(OC)c2ccc(=O)oc12 (centres undefined) | 13µM* | -16% | 10µM* | 10% | 18µM* | 0%
CCC(c1nnnn1Cc1ccc2c(c1)OCO2)N1CCN(c2ccc(OC)cc2)CC1 (centres undefined) | 26µM* | -12% | i | -24% | ? | -23%
CCC1(C2CCN(Cc3ccoc3)CC2)NC(=O)N(CC2COc3ccccc3O2)C1=O (centres undefined) | -12% | · | i | · | -24% | ·
COc1ccc(/C=C2\SC(=O)N(CCCC(=O)Nc3ccc(C(=O)O)cc3)C2=O)cc1OC | -1% | 3% | i | -7% | 2% | 5%
C#CCOCCOCCOCCNc1nc(N2CCN(C(=O)[C@H](CCCCN)n3cc([C@@H](N)CO)nn3)CC2)nc(N2CCN(C(=O)[C@H](CCCCN)n3cc([C@@H](N)CC(C)C)nn3)CC2)n1 | 5% | 2% | i | -3% | -4% | -3%
SMILES | DT40 TDP1 CPT | HepG2 tox | ATXN viability | ATXN2 expr inh | DT40 TDP1 no CPT | TGFb inhibitor
CCOC(=O)c1c(C)oc2nc(C)nc(NCCc3ccc(OC)c(OC)c3)c12 | 21µM* | 4% | ? | -14% | 18µM* | 11%
Cc1ccc(Cn2ccn(CC(=O)Nc3ccccc3C(F)(F)F)c(=O)c2=O)cc1 | 0% | -1% | · | · | -2% | -6%
COc1ccc(-c2onc(C)c2C)cc1S(=O)(=O)NCc1ccc(C)o1 | 2.9µM* | -8% | · | · | 3.3µM* | -4%
COCCCNC(=O)c1c(N)n(/N=C/c2cccs2)c2nc3ccccc3nc12 | 18µM* | -15% | i | -33% | ? | 4%
CCCN(CCC)CC(O)Cn1cc(/C=C/C(=O)c2ccc(OC)cc2)c2ccccc21 (centres undefined) | ? | -101% | · | · | 5.2µM* | ·
Cc1nn(CCC#N)c(NC(=O)c2ccccc2)c1P(=O)(Nc1ccc(Br)cc1)N1CCOCC1 (centres undefined) | -18% | 1% | i | 0% | -10% | 4%
Cc1cccc(C)c1N1CCN(S(=O)(=O)c2ccc(F)cc2)CC1 | ? | 19% | i | -11% | 16µM* | -12%
COc1ccc(Nc2nc(C)nc3c2nnn3Cc2ccccc2)cc1OC | ? | -9% | i | -14% | 23µM* | -23%
CC(C)c1ccc(C2CC(c3ccc(Br)cc3)=NN2C(N)=S)cc1 (centres undefined) | 15µM* | -21% | i | 22% | 9.2µM* | ?
CCN(CC)C(=O)Cn1c(=O)nc(-c2ccccc2F)c2cc(Cl)ccc21 | -8% | 3% | · | · | -10% | 3%
CCSc1nc2sc3c(c2c(=O)n1-c1ccccc1)CCN(C)C3 | ? | -18% | ? | · | ? | -1%
CCN(Cc1nc2ccccc2c(=O)[nH]1)C(=O)c1cccc(S(=O)(=O)N2CCc3ccccc32)c1 | ? | -11% | i | -30% | 16µM* | ?
Cc1cc(-c2ccccc2)nc2oc(C(=O)NN)c(N)c12 | ? | -25% | · | -19% | ? | ?
O=C(c1csc2ccccc12)N1CCN(c2ccc(Cl)c(Cl)c2)CC1 | 21µM* | 8% | ? | -33% | 23µM* | -7%
